# Experimental data reported in PubChem BioAssay.
# Calls of active or inactive are those of the source.
# Legend:
# [1] = binders of probe aFSTL3 on microarray, primary screen, stem cell growth factor project, biochemical, small-molecule microarray, fluorescence 635/667 (AID 1064); settings: higher = more signal;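 also: measures binding of the biotinylated anti-FSTL3 antibody to printed compounds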
# [2] = binders from COS7 lysate, DM2A8 probe, primary screen, torsin A project, cell lysate, small-molecule microarray, fluorescence 635/667 (AID 1065); settings: higher = more signal, COS7 lysate expressing mutant human TOR1A
# [3] = binders of probe aFGF2 on microarray, primary screen, stem cell growth factor project, biochemical, small-molecule microarray, fluorescence 635/667 (AID 1067); settings: higher = more signal;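 also: measures binding of biotinylated aFGF2 protein to printed compounds on slides; z-score merges feature fluorescence and signal-to-noise across triplicate slides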
# [4] = binders of probe aFGF10 on microarray, primary screen, stem cell growth factor project, biochemical, small-molecule microarray, fluorescence 635/667 (AID 1071); settings: higher = more signal;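 also: score merges 667 nm spot intensity and signal to noise from triplicate slides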
# [5] = biological target: Neurogenic locus notch homolog protein 2 (Homo sapiens) (UniProt Q04721); assay: Notch2 binders on small-molecule microarrays, primary screen, biochemical, small-molecule microarray, 635 nm fluorescence, stem cell growth factors (AID 1073); settings: Notch2 binding, higher = more signal
# [6] = biological target: Pro-neuregulin-1, membrane-bound isoform (Homo sapiens) (UniProt Q02297); assay: NRG1 binders on small-molecule microarrays, primary screen, psychiatric disease protein project, biochemical, small-molecule microarray, fluorescence 635/667 (AID 1075); settings: NRG1 binding, 635 nm fluorescence, higher = more signal;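 also: score combines 667 nm spot fluorescence with signal to noise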
# [7] = test system: Neuregulin-1 EGF-like domain; assay: binders of neuregulin-1 EGF-like domain, primary screen, biochemical, small-molecule microarray, 635 nm fluorescence (AID 1081); settings: small-molecule microarray binding, higher = more signal;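 also: binding of the protein to compounds printed on small-molecule microarray slides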
# [8] = FRG1 promoter luciferase signal modulators, primary screen, FRG1 inhibition for FSHD, cell-based, C2C12 myotubes, firefly/Renilla luciferase, luminescence (AID 1084); settings: higher = more signal, called active from +8 up or from −8 down
# [9] = binders of probe aFST on microarray, primary screen, stem cell growth factor project, biochemical, small-molecule microarray, fluorescence 635/667 (AID 1086); settings: higher = more signal;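 also: score merges 667 nm fluorescence with signal-to-noise of each printed compound spot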
# [10] = binders of probe aHhip on microarray, primary screen, stem cell growth factor project, biochemical, small-molecule microarray, fluorescence 635/667 (AID 1087); settings: higher = more signal;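 also: score merges spot fluorescence at 667nm with spot signal to noise ratio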
# [11] = test system: PRMT1 (protein arginine N-methyltransferase 1); assay: PRMT1 binders on small-molecule microarrays, primary screen, biochemical, small-molecule microarray, 635 nm fluorescence (AID 1088); settings: small-molecule microarray binding, higher = more signal;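 also: binding of Prmt1 protein to compounds spotted on small-molecule microarray slides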
# [12] = yeast growth modulation, basal conditions, primary screen, YJM789 clinical isolate, OD600, 24 h (AID 1089);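 also: growth of clinical yeast isolate S. cerevisiae YJM 789 seeded 1000 cells per well; test concentration not given here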; settings: S. cerevisiae YJM789 growth, higher = more signal, called active from +8 up or from −8 down
# [13] = fission yeast growth modulation, primary screen, strain 972, OD600, 24 h, no modulator (AID 1090);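 also: basal condition with compound alone and no growth modifier present; test concentration not given here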; settings: S. pombe 972 growth, higher = more signal, called active from +8 up or from −8 down
# [14] = S. cerevisiae growth modulation with rapamycin, primary screen, strain BY4716, OD600, 96 h (AID 1091); settings: higher = more signal, called active from +8 up or from −8 down; also: test concentration not given here
# [15] = biological target: Torsin-1A-interacting protein 2 (Homo sapiens) (UniProt Q8NFQ8); assay: LULL1 binders on small-molecule microarray, primary screen, cell lysate, human LULL1 lysate, 635/667 nm fluorescence (AID 1092); settings: hLULL1 lysate binding, 635 nm fluorescence, higher = more signal;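 also: probe is lysate of COS7 cells overexpressing human LULL1; score merges per-feature 667 nm fluorescence with signal-to-noise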
# [16] = E. coli growth modulation, two-sided OD650, primary screen, E. coli filamentation project, strain DRC41, 24 h (AID 1093); settings: OD650, 24 h, higher = more signal, called active from +8 up or from −8 down;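 also: MC1000 strain lacking acrAB efflux and sulA so SOS filamentation is blocked; test concentration not given here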
# [17] = small-molecule microarray binders of probe aLefty2, primary screen, biochemical, biotinylated probe, 635/667 nm fluorescence (AID 1094); settings: higher = more signal;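 also: score merges spot fluorescence near 667 nm with spot signal-to-noise ratio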
# [18] = test system: Noggin (protein binding on small-molecule microarray); assay: Noggin binders on small-molecule microarray, primary screen, biochemical, 635/667 nm fluorescence (AID 1095); settings: 635 nm fluorescence, higher = more signal;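 also: score merges 667 nm feature fluorescence with signal to noise over triplicate slides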
# [19] = biological target: Neurogenic locus notch homolog protein 3 (Homo sapiens) (UniProt Q9UM47); assay: NOTCH3 binders on small-molecule microarray, primary screen, biochemical, 635/667 nm fluorescence (AID 1096); settings: NOTCH3 binding, 635 nm fluorescence, higher = more signal
# [20] = small-molecule microarray binders of probe aEGFR, primary screen, biochemical, biotinylated probe, 635/667 nm fluorescence (AID 1097); settings: higher = more signal;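 also: probe is a biotinylated anti-EGFR antibody binding compounds printed on slides; score combines fluorescence near 667 nm and signal to noise of each spot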
# Sequence of Pro-neuregulin-1, membrane-bound isoform (Homo sapiens) (Q02297 whole entry, looked up, the tested form may be a part, canonical isoform): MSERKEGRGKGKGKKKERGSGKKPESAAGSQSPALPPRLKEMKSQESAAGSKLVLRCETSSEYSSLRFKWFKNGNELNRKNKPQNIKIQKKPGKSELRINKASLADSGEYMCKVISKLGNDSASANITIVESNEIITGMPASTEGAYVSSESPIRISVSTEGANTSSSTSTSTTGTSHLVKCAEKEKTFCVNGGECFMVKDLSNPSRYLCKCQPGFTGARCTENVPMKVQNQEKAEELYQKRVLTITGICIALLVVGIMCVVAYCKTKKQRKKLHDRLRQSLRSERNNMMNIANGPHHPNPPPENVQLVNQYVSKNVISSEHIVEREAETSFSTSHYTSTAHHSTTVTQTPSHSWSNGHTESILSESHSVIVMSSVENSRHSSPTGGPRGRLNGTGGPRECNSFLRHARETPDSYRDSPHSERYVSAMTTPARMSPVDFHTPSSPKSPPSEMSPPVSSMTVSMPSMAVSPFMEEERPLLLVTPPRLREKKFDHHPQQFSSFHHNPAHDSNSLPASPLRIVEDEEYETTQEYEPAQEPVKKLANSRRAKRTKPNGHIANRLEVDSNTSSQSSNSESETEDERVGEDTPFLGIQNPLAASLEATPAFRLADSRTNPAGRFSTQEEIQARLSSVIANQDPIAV
# Sequence of Neurogenic locus notch homolog protein 3 (Homo sapiens) (Q9UM47 whole entry, looked up): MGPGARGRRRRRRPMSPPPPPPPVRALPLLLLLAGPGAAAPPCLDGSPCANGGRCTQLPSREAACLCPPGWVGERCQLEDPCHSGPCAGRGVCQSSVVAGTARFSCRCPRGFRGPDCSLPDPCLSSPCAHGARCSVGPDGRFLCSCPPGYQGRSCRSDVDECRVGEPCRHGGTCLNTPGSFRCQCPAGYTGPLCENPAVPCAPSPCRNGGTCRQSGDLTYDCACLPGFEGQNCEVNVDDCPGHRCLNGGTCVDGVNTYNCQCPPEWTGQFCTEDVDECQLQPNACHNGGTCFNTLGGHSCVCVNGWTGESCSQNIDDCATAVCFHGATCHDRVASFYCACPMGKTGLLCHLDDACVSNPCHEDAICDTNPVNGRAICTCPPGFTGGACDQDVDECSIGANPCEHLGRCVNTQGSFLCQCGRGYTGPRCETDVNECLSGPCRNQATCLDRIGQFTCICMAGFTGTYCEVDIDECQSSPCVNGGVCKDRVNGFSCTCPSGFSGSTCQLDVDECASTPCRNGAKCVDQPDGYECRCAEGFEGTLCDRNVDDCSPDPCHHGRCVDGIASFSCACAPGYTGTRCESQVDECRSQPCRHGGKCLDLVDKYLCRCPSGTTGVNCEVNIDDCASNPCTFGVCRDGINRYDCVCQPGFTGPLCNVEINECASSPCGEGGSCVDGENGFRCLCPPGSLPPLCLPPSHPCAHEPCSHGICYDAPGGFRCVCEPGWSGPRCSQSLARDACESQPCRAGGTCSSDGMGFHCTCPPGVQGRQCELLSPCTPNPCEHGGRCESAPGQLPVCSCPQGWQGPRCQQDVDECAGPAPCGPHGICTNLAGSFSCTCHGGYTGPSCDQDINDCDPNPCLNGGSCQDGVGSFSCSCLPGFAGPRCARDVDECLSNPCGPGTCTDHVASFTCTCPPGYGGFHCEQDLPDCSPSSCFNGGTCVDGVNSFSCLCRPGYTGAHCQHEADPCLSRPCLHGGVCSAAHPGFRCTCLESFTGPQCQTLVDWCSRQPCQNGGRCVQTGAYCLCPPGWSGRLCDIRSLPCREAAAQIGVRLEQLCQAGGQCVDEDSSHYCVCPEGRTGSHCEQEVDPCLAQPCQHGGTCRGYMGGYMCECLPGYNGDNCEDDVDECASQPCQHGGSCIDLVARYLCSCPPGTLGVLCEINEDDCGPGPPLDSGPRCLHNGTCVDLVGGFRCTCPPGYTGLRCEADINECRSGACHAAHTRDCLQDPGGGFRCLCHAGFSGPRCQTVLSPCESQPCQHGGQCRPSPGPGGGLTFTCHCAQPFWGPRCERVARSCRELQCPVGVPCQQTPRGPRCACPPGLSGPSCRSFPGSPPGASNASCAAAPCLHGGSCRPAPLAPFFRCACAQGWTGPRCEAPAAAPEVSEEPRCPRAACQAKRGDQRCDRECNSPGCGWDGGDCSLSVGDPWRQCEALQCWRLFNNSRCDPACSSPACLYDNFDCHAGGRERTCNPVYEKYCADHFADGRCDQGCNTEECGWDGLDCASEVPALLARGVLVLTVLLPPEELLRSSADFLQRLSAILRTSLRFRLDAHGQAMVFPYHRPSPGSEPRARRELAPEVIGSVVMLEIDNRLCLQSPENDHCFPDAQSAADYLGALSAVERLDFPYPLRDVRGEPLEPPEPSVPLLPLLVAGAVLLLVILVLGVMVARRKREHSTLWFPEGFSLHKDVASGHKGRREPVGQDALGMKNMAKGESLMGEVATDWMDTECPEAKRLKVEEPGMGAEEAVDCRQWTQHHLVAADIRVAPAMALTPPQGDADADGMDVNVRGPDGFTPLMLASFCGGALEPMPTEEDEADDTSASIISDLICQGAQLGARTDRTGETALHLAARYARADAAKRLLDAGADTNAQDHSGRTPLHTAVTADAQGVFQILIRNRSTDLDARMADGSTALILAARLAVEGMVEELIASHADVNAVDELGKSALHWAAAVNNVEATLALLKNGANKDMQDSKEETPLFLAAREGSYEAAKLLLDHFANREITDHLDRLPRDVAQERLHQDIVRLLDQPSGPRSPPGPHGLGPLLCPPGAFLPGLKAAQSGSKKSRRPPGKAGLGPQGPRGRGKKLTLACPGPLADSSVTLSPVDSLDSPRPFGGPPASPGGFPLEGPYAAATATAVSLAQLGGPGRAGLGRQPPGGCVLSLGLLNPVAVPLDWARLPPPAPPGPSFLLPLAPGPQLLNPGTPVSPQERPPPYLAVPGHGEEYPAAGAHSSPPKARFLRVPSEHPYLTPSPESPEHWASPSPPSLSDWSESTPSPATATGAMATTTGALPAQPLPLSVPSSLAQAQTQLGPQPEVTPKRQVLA
# Sequence of Torsin-1A-interacting protein 2 (Homo sapiens) (Q8NFQ8 whole entry, looked up): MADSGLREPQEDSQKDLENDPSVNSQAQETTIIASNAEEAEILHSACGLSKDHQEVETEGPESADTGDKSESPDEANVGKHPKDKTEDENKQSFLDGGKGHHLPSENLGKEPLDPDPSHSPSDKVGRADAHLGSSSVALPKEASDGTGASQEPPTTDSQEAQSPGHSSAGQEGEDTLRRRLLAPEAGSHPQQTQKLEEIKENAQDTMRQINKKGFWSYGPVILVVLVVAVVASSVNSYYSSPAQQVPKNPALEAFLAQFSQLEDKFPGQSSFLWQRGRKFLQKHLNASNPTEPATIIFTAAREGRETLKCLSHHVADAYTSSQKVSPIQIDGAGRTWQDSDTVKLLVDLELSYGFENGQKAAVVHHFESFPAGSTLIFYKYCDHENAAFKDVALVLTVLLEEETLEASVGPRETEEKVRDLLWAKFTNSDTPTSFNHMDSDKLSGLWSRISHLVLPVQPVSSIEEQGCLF
SMILES,composite z-score [1],composite z-score [2],composite z-score [3],composite z-score [4],composite z-score [5],composite z-score [6],composite z-score [7],z-score [8],composite z-score [9],composite z-score [10],composite z-score [11],z-score [12],z-score [13],z-score [14],composite z-score [15],z-score [16],composite z-score [17],composite z-score [18],composite z-score [19],composite z-score [20]
N#Cc1ccc(-c2cccc(=O)o2)cc1,-0.5,0.316,-0.103,0.248,0.601,0.114,0.678,0.563 (inactive),0.445,-0.166,1,-0.24 (inactive),-0.537 (inactive),0.805 (inactive),0.552,-0.675 (inactive),-0.212,0.671,0.718,-0.0794
C=CCC(OC(C)=O)[C@@H]1[C@@H](N(Cc2cc3ccccc3o2)C(=O)Cc2ccc(OC)cc2)c2cc(OCCCO)ccc2N1C(=O)c1ccc2ccccc2n1 (stereo not given in full),-0.0558,-0.24,0.0372,0.176,0.0554,-0.251,-0.0159,0.544 (inactive),0.271,0.12,0.404,-0.256 (inactive),-0.844 (inactive),0.292 (inactive),0.295,1.03 (inactive),0.0478,0.356,0.0707,0.0453
C=C(C)[C@@H]1CC=C(C(O)C2C=CC3C(=O)N(C)C(=O)C3N2Nc2ccc([N+](=O)[O-])cc2[N+](=O)[O-])CC1 (stereo not given in full),0.661,0.294,-0.144,0.431,1.68,1.74,1.36,0.404 (inactive),1.46,-0.0003,1.32,0.513 (inactive),1.79 (inactive),0.966 (inactive),3.52,-0.476 (inactive),0.519,0.263,1.07,0.358
COc1ccc([Si](C)(C)[C@@H]2[C@@H](CC(=O)N3CCC[C@H]3CO)O[C@]3(C(=O)N(Cc4cccc(N5CCCCC5=O)c4)c4ccccc43)[C@H]2C)cc1,-0.398,0.887,-0.116,0.411,0.0236,1.07,1.07,-0.0792 (inactive),-0.015,-0.0296,1.57,-0.965 (inactive),-0.388 (inactive),0.1 (inactive),1.89,0.807 (inactive),-0.183,0.894,0.625,-0.0828
O=C1NC(=O)C2C1C=CC(C(O)c1ccc([N+](=O)[O-])cc1)N2Nc1ccccn1 (stereo not given),0.0895,-0.0755,-0.0442,0.0525,0.864,0.441,0.554,0.484 (inactive),-0.16,-0.0074,-0.453,-0.0716 (inactive),0.917 (inactive),0.346 (inactive),0.307,-0.562 (inactive),-0.0218,0.241,-0.432,-0.0355
O=C1C=C(c2ccccc2)C(=O)C2=C1CC([C@H]1Oc3ccccc3S(=O)(=O)N3CCC[C@@H]13)=CC2,-0.415,-0.618,-0.119,-0.0024,-0.103,0.0032,-0.702,-0.7 (inactive),1.49,-0.0296,0.345,-0.418 (inactive),-3.32 (inactive),13.4 (active),-0.101,0.542 (inactive),-0.183,-0.194,0.0989,-0.135
COC(=O)[C@@]1(Cc2ccc(OC)cc2)[C@H]2c3cc(C(=O)N4CCCC4)n(Cc4ccc(C(F)(F)F)nc4)c3C[C@H]2CN1C(=O)c1ccccc1,0.308,0.374,-0.102,0.999,1.21,1.66,1.24,0.491 (inactive),-0.25,0.388,0.0861,-0.361 (inactive),-0.138 (inactive),-0.707 (inactive),1.05,-1.1 (inactive),0.248,0.113,0.269,0.131
COC(=O)C1=CC(CCCO)=CC(c2cccs2)N(Cc2cc3c(cc2Br)OCO3)C=C1C(=O)OC (stereo not given),0.0066,0.951,0.0931,1.02,1.27,1.66,1.33,-2.18 (inactive),0.182,0.0972,1.56,0.74 (inactive),-0.997 (inactive),0.132 (inactive),3.17,0.923 (inactive),0.109,0.404,1.12,0.236
COC(=O)[C@@]1(Cc2ccc(F)cc2)[C@H]2c3cc(C(=O)N4CCCC4)n(Cc4cc(F)cc5c4OCOC5)c3C[C@H]2CN1C(=O)c1ccccc1,0.653,-0.622,0.13,0.816,1.75,1.69,0.102,0.869 (inactive),1.56,0.0759,0.272,0.494 (inactive),1.57 (inactive),3.33 (inactive),0.423,-0.0269 (inactive),0.299,0.739,1.12,0.36
COCCOC(=O)N1C(=O)[C@@]2(c3cc(C#CCC(C(=O)OC)C(=O)OC)ccc31)[C@H](c1ccc(O)cc1)N1[C@H](c3ccccc3)[C@H](c3ccccc3)OC(=O)[C@H]1[C@@H]2C(=O)Nc1nc2ccccc2s1,-0.0882,1.39,0.0001,0.785,1.27,1.12,1.27,0.909 (inactive),0.606,0.382,1.53,0.978 (inactive),0.583 (inactive),0.0726 (inactive),2.76,0.338 (inactive),0.0424,1.39,1.04,0.106
